# Reference: PubChem BioAssay (NCATS)
# Results filed as inconclusive are left out. Where a call stands in place of a potency, no number is given. Active and inactive are the calls of the source. Calls follow the shape of the dose curve; as a rule, active = well fitted curve in the direction sought with a large enough effect; inconclusive = small, poorly fitted or top-dose-only effect, or another doubt; inactive = no such curve, though single readings can be large; an effect the other way counts as inactive or inconclusive.
# Legend:
# [1] = MultiTox-Fluor Cytotoxicity Assay - LYMP1-002 - Live Cells (AID 955);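 also: cells exposed to compound for 16 hours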; also: potency is read from the fitted curve at half-maximal effect
# How it was run: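 LYMP1-002 lymphoblastoid cells; 2500 cells/well; 16 hr compound exposure, 37 C; MultiTox-Fluor reagent 60 min RT; live-cell fluorescence Ex/Em=405/510; qHTS concentration-response, Hill-equation AC50; tetraoctylammonium bromide positive control.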
# [2] = MultiTox-Fluor Cytotoxicity Assay - LYMP1-002 - Dead Cells (AID 960);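 also: cells exposed to compound for 16 h at 37 °C; nearly all actives have a fitted effect of over 60% in size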
# How it was run: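 Readout: fluorescence at 485/520 from cell-impermeant bis-AAF-R110 cleaved by proteases leaking from damaged cells. LYMP1-002 lymphoblastoid line, 16 hr compound treatment at 37 C, concentration-response in qHTS format; Hill-equation AC50 values.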
# [3] = MultiTox-Fluor Cytotoxicity Assay - LYMP1-003 - Live Cells (AID 962);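 also: cells exposed to compound for 16 hours at 37 °C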; also: potency is read from the fitted curve at half-maximal effect
# How it was run: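 Readout: live-cell fluorescence (Ex/Em=405/510) from GF-AFC cleavage after 60 min MultiTox-Fluor reagent at room temperature. Lymphoblastoid LYMP1-003 cells, 16 hr compound treatment, 37 C. Concentration-response fitted to standard Hill equation for AC50.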
# [4] = Cell Viability - LYMP1-003 - Assay at 24 hr (AID 963); also: potency is read from the fitted curve at half-maximal effect
# How it was run: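 CellTiter-Glo luminescence (intracellular ATP) read after 24 hr, 37 C compound exposure of 2500 LYMP1-003 human lymphoblastoid cells/well in complete medium; qHTS concentration series; AC50 via standard Hill equation.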
# [5] = Cell Viability - LYMP1-003 - Assay at 40 hr (AID 964); also: nearly all actives have a fitted effect of over 60% in size; also: potency is read from the fitted curve at half-maximal effect
# How it was run: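 LYMP1-003 lymphoblastoid cells, 2500/well; 5 hr preincubation, 40 hr compound exposure, 37 C; CellTiter-Glo 30 min RT; luminescence; Hill-fit AC50. Positive control tetraoctylammonium bromide.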
# [6] = Cell Viability - LYMP2-003 (AID 965);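 also: cells exposed to compounds for 24 h before reading; nearly all actives have a fitted effect of over 50% in size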; also: potency is read from the fitted curve at half-maximal effect
# How it was run: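 qHTS, human lymphoblastoid line, 2500 cells/well, complete medium. 24 h drug, 37 C. ATP-based luminescent readout; Hill-fit AC50.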
# [7] = Cell Viability - LYMP2-004 (AID 966); also: nearly all actives have a fitted effect of over 65% in size
# How it was run: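 Luminescent ATP read-out (CellTiter-Glo, 30 min RT) after 24 hr compound exposure at 37 C; 2500 lymphoblastoid cells/well, complete medium. Decrease in ATP = cytotoxicity; AC50 from standard Hill model.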
# [8] = Cell Viability - LYMP2-005 (AID 967); also: potency is read from the fitted curve at half-maximal effect
# How it was run: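 Luciferase-based ATP quantitation served as the viability measure in human lymphoblastoid LYMP2-005 cells exposed to test compounds for 24 h at 37 C in complete culture medium. Potency (AC50) was obtained by fitting concentration-response curves with the Hill equation.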
# [9] = Cell Viability - LYMP2-009 (AID 968); also: nearly all actives have a fitted effect of over 55% in size; also: potency is read from the fitted curve at half-maximal effect
# [10] = Cell Viability - LYMP2-011 (AID 969); also: nearly all actives have a fitted effect of over 60% in size; also: potency is read from the fitted curve at half-maximal effect
# How it was run: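 Luminescent ATP read-out (CellTiter-Glo, 30 min RT) after 24 hr compound exposure at 37 C in human lymphoblastoid cells, 2500 cells/well. Decreasing ATP indicates cytotoxicity; AC50 from standard Hill fit.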
# [11] = Cell Viability - LYMP2-013 (AID 970); also: nearly all actives have a fitted effect of over 55% in size; also: potency is read from the fitted curve at half-maximal effect
# How it was run: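 CellTiter-Glo luminescence (cellular ATP) read after 30 min at RT. Cells: human lymphoblastoid line, 2500/well, 24 hr compound exposure at 37 C. Tetraoctylammonium bromide positive control; AC50 via standard Hill fit of qHTS titrations.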
# [12] = Cell Viability - LYMP2-015 (AID 971); also: nearly all actives have a fitted effect of over 55% in size; also: potency is read from the fitted curve at half-maximal effect
# How it was run: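 qHTS cytotoxicity: 2500 cells/well, 5 hr 37 C, compound 24 hr 37 C, CellTiter-Glo 30 min RT, luminescence. Loss of ATP = toxicity; AC50 via standard Hill fit.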
# [13] = Cell Viability - LYMP2-017 (AID 972); also: nearly all actives have a fitted effect of over 55% in size; also: potency is read from the fitted curve at half-maximal effect
# How it was run: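 Luminescent ATP read-out (CellTiter-Glo, 30 min RT) reports viable cell number. Cells: human lymphoblastoid line, 2500 per well, 5 hr preincubation, 24 hr compound exposure at 37 C. AC50 is derived from qHTS concentration-response data using the standard Hill model.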
# [14] = Cell Viability - LYMP2-019 (AID 973); also: nearly all actives have a fitted effect of over 55% in size; also: potency is read from the fitted curve at half-maximal effect
# How it was run: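 qHTS, 1536-well; 2500 cells/well; 5 hr pre-incubation, 24 hr compound exposure, 37 C; CellTiter-Glo added, 30 min RT; luminescence read; AC50 via standard Hill equation.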
# [15] = Cell Viability - LYMP2-021 (AID 974); also: potency is read from the fitted curve at half-maximal effect
# How it was run: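 ATP luminescence (CellTiter-Glo, 30 min RT) after 24 h compound exposure at 37 C; 2500 human lymphoblastoid cells/well, 5 h settle beforehand. Cytotoxicity = concentration-dependent ATP drop, AC50 by Hill fit.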
# [16] = Cell Viability - LYMP2-023 (AID 975); also: nearly all actives have a fitted effect of over 55% in size; also: potency is read from the fitted curve at half-maximal effect
# How it was run: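 CellTiter-Glo luminescence after 30 min at room temperature; decrease in intracellular ATP reflects toxicity. Cells: human lymphoblastoid line, 2500/well, 24 hr compound exposure at 37 C. AC50 fitted to standard Hill equation from concentration-response.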
# [17] = Cell Viability - LYMP2-025 (AID 976); also: potency is read from the fitted curve at half-maximal effect
# How it was run: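 CellTiter-Glo luminescence (cellular ATP) after 24 h compound exposure at 37 C; LYMP2-025 human lymphoblastoid cells, 2500/well, complete medium. Tetraoctylammonium bromide positive control. AC50 by Hill equation fit of qHTS concentration-response.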
# [18] = Cell Viability - LYMP2-002 (AID 977); also: potency is read from the fitted curve at half-maximal effect
# How it was run: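 In this qHTS viability screen, 2500 human lymphoblastoid cells per well receive compound for 24 hr at 37 C, and luciferase-based ATP luminescence gives the viability signal. Tetraoctylammonium bromide serves as positive control.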
# [19] = Cell Viability - LYMP2-006 (AID 978); also: nearly all actives have a fitted effect of over 60% in size; also: potency is read from the fitted curve at half-maximal effect
# How it was run: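 In this cytotoxicity screen, the human lymphoblastoid line grew in complete medium with test compounds for 24 hr at 37 C. Cellular ATP served as the viability signal.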
# [20] = molecular target: Alpha-galactosidase (Coffea arabica) (UniProt Q42656); test: Counterscreen for Glucocerebrosidase Inhibitors: qHTS Assay for Coffee Bean alpha-Galactosidase at pH 4.5 (AID 957); also: series mostly up to about 77 µM
# How it was run: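 Fluorogenic read-out: 4-methylumbelliferone at Ex 365/Em 440 nm after NaOH/glycine stop (pH 10). Enzyme 2 nM, 4-MU-alpha-galactoside 80 uM, citrate buffer pH 4.5, 20 min RT; normalized to no-enzyme and enzyme controls.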
# Alpha-galactosidase (Coffea arabica), sequence (Q42656 whole entry, looked up): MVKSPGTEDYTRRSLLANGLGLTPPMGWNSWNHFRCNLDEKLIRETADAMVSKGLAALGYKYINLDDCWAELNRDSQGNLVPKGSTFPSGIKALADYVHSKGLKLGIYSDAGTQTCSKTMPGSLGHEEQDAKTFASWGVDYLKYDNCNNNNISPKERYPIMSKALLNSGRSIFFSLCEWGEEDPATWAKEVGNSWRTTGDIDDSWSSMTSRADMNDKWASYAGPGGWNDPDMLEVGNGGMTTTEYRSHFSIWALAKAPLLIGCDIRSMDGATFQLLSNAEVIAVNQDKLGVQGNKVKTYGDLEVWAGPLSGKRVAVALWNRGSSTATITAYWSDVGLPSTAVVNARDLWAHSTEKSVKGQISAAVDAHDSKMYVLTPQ
smiles,measurement,setting,value
Oc1c(Br)cc(Br)cc1Br,Potency,[1],inactive
same,Potency,[2],inactive
same,Potency,[3],inactive
same,Potency,[4],inactive
same,Potency,[5],inactive
same,Potency,[6],inactive
same,Potency,[7],inactive
same,Potency,[8],inactive
same,Potency,[9],inactive
same,Potency,[10],inactive
same,Potency,[11],inactive
same,Potency,[12],inactive
same,Potency,[13],inactive
same,Potency,[14],inactive
same,Potency,[15],inactive
same,Potency,[16],inactive
same,Potency,[17],inactive
same,Potency,[18],inactive
same,Potency,[19],inactive
CNC(=O)Oc1cccc2ccccc12,Potency,[1],inactive
same,Potency,[2],inactive
same,Potency,[3],inactive
same,Potency,[4],inactive
same,Potency,[6],inactive
same,Potency,[7],inactive
same,Potency,[8],inactive
same,Potency,[9],inactive
same,Potency,[10],inactive
same,Potency,[11],inactive
same,Potency,[12],inactive
same,Potency,[13],inactive
same,Potency,[14],inactive
same,Potency,[15],inactive
same,Potency,[16],inactive
same,Potency,[17],inactive
same,Potency,[18],inactive
same,Potency,[19],inactive
O=C(O)CP(=O)(O)O,outcome,[20],inactive
NCCc1ccc(O)c(O)c1,outcome,[20],inactive
CCCCCCCCC(=O)NCc1ccc(O)c(OC)c1,outcome,[20],inactive
CCCCCCCCCCCC[N+](C)(C)CCOc1ccccc1,Potency,[1],10 µM (active)
same,Potency,[3],31.6 µM (active)
same,Potency,[4],12.6 µM (active)
same,Potency,[5],31.6 µM (active)
same,Potency,[6],50.1 µM (active)
same,Potency,[9],31.6 µM (active)
same,Potency,[10],39.8 µM (active)
same,Potency,[11],31.6 µM (active)
same,Potency,[12],31.6 µM (active)
same,Potency,[13],39.8 µM (active)
same,Potency,[14],39.8 µM (active)
same,Potency,[15],39.8 µM (active)
same,Potency,[16],50.1 µM (active)
same,Potency,[17],50.1 µM (active)
same,Potency,[18],50.1 µM (active)
same,Potency,[19],20 µM (active)
Cn1c(=O)c2c(ncn2C)n(C)c1=O,outcome,[20],inactive
c1cnc(N2CCN(Cc3ccc4c(c3)OCO4)CC2)nc1,outcome,[20],inactive
O=C1CC2(CCCC2)CC(=O)N1CCCCN1CCN(c2ncccn2)CC1,outcome,[20],inactive
CC1=C(C)C(=O)C(CCCCC#CCCCC#CCO)=C(C)C1=O,outcome,[20],inactive
CCCCNc1cc(C(=O)O)cc(S(N)(=O)=O)c1Oc1ccccc1,outcome,[20],inactive
O=C1N(c2ccccc2)c2ccccc2C1(Cc1ccncc1)Cc1ccncc1,outcome,[20],inactive
Clc1ccc(Cn2c(CN3CCCC3)nc3ccccc32)cc1,outcome,[20],inactive
NCCc1cnc[nH]1,outcome,[20],inactive
CCN(CC)CCOCCOC(=O)C1(c2ccccc2)CCCC1,outcome,[20],inactive
CCOC(=O)C(C)(C)Oc1ccc(Cl)cc1,outcome,[20],inactive
Oc1ccc(Cl)cc1Cc1cc(Cl)ccc1O,Potency,[5],25.1 µM (active)
Oc1ccc(Cl)cc1Sc1cc(Cl)ccc1O,Potency,[5],31.6 µM (active)
same,Potency,[9],39.8 µM (active)
same,Potency,[14],39.8 µM (active)
same,Potency,[15],39.8 µM (active)
CSc1ccc(C(=O)c2[nH]c(=O)[nH]c2C)cc1,outcome,[20],inactive
CN(C(=O)CCCOc1ccc2[nH]c(=O)ccc2c1)C1CCCCC1,outcome,[20],inactive
Cc1ccc(C(=O)Nc2ccc(S(=O)(=O)O)c3cc(S(=O)(=O)O)cc(S(=O)(=O)O)c23)cc1NC(=O)c1cccc(NC(=O)Nc2cccc(C(=O)Nc3cc(C(=O)Nc4ccc(S(=O)(=O)O)c5cc(S(=O)(=O)O)cc(S(=O)(=O)O)c45)ccc3C)c2)c1,outcome,[20],inactive
NC(N)=NC(=O)c1nc(Cl)c(N)nc1N,outcome,[20],inactive
CCNC(=O)N1CCN(CCCC(c2ccc(F)cc2)c2ccc(F)cc2)CC1,outcome,[20],inactive
CC[n+]1c(-c2ccccc2)c2cc(N)ccc2c2ccc(N)cc21,Potency,[3],12.6 µM (active)
same,Potency,[4],15.8 µM (active)
same,Potency,[5],6.31 µM (active)
same,Potency,[6],31.6 µM (active)
same,Potency,[8],6.31 µM (active)
same,Potency,[9],15.8 µM (active)
same,Potency,[10],12.6 µM (active)
same,Potency,[11],15.8 µM (active)
same,Potency,[12],15.8 µM (active)
same,Potency,[13],15.8 µM (active)
same,Potency,[14],12.6 µM (active)
same,Potency,[15],20 µM (active)
same,Potency,[16],15.8 µM (active)
same,Potency,[17],15.8 µM (active)
same,Potency,[18],15.8 µM (active)
same,Potency,[19],10 µM (active)
c1cc(CN2CCCCC2)cc(OCCCNc2nc3ccccc3s2)c1,outcome,[20],inactive
C(=C\c1ccccc1)/CN1CCN(C(c2ccccc2)c2ccccc2)CC1,outcome,[20],inactive
O=C(O)CCc1nc(-c2ccccc2)c(-c2ccccc2)o1,outcome,[20],inactive
CCCCC1C(=O)N(c2ccccc2)N(c2ccccc2)C1=O,outcome,[20],inactive
COc1ccc(C(=O)N2CCCC2=O)cc1,outcome,[20],inactive
CCOC(=O)Nc1ccc(NCc2ccc(F)cc2)nc1N,outcome,[20],inactive
C=Cc1c(C)c2cc3[nH]c(cc4nc(cc5nc(cc1[nH]2)C(C)=C5CCC(=O)O)C(CCC(=O)O)=C4C)c(C)c3C=C,outcome,[20],inactive
CC1(C)[C@@H]2CC[C@@]1(C)C(=O)C2,Potency,[2],inactive
Cc1ccc(=O)n(-c2ccccc2)c1,outcome,[20],inactive
C[C@]12CCC(=O)C=C1CC[C@@H]1[C@@H]2C(=O)C[C@@]2(C)[C@H]1CC[C@]2(O)C(=O)CO,outcome,[20],inactive
CCC(=O)c1ccc2c(c1)N(CCCN(C)C)c1ccccc1S2,outcome,[20],inactive
COc1nc(C)nc(Cl)c1NC1=NCCN1,outcome,[20],inactive
Cc1cc(C(C)(C)C)c(O)c(C)c1CC1=NCCN1,outcome,[20],inactive
CN1[C@@H]2CC[C@H]1CC(OC(=O)c1c[nH]c3ccccc13)C2 (some centres undefined),outcome,[20],inactive
O=C(CCNNC(=O)c1ccncc1)NCc1ccccc1,outcome,[20],inactive
CNC[C@H](O)c1ccc(O)c(O)c1,outcome,[20],inactive
Nc1ccn([C@H]2CC[C@@H](CO)O2)c(=O)n1,outcome,[20],inactive
